Hits are enriched below; roughly 3.8% of the tested compounds scored in any of these assays.
ELG1 DNA repair: blocks ELG1-dependent DNA repair in HEK293T cells; HEK293T ELG1-luciferase reporter, luminescence, 16 h; DNA damage induced by 5-fluorouridine; Potency, µM (series often up to 46.1 µM), actives largely listed as inhibitors; hit rate 2.3% among 330,000; note: nearly all actives have a fitted effect of over 55% in size
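Overnight (16 hr) co-exposure of 2,000 cells/well to 5-fluorouridine and compound at 37 °C preceded detection. Luciferase was quantified via ONE-Glo luminescence; loss of signal denotes inhibition.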
A549 viability: kills or reduces viability of A549 cells in Nrf2 counter-screen; A549 ARE-Fluc cells, CellTiter-Fluor viability, 18-24 h; Potency, µM (top dose mostly 46 µM), actives largely listed as inhibitors; hit rate 0.16% among 390,000; AID 504648
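A549 ARE-Fluc cells in 5% FBS OPTI-MEM, 5000 cells/well, rested 2 h then exposed to compounds in concentration-response for 18-24 h at 37 °C. Viability by CellTiter-Fluor fluorescence (Ex 405/Em 525) after 30 min; luciferase luminescence (BugLite, 15 min, RT) read afterwards.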
Nrf2 inh: inhibitors of Nrf2 signaling; Potency, µM (highest dose often 46 µM), usual class: inhibitors; hit rate 2.1% among 360,000; AID 504444; A549 ARE-Fluc reporter, luciferase luminescence, 18-24 h; note: nearly all actives have a fitted effect of over 60% in size
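Concentration-response testing used A549 ARE_Fluc cells at 5000 cells/well. Following an 18-24 h compound incubation, viability was read by fluorescence (Ex 405/Em 525) and luciferase output by luminescence.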
mIDH1 inhibitor: blocks human mutant IDH1 R132H enzyme. hit rate 0.093% among 390,000. Potency, µM (doses to about 76.6 µM), hits mostly inhibitors. O75874. AID 602179. IDH1-R132H enzyme, NADPH consumption, diaphorase/resazurin fluorescence; note: nearly all actives have a fitted effect of over 65% in size
Target sequence (O75874 whole entry R132H, stated change not applied): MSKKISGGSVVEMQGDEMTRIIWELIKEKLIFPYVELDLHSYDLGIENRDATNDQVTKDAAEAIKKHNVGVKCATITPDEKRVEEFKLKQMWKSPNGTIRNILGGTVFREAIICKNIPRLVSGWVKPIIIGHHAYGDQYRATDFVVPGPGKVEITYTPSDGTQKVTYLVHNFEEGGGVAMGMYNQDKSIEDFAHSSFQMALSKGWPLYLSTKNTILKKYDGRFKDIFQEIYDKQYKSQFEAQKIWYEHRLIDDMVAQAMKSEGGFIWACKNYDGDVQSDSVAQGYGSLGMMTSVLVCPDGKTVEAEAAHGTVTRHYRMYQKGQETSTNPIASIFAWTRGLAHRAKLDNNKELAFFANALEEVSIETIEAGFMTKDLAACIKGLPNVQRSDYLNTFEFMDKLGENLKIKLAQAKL
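IDH1-R132H (0.5 ug/mL) preincubated 30 min with compound, then NADPH (0.016 mM) and alpha-KG (2 mM) added; 80 min at RT, pH 7.5. Remaining NADPH coupled via diaphorase/resazurin to fluorescence (540/590 nm); concentration-response curves normalized to no-enzyme control.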
Nrf2 activator: Nrf2 pathway activation | AREc32 ARE-luciferase reporter (MCF7-derived line), luminescence, 24 h | Potency, µM (series often up to 46.1 µM), actives largely listed as activators | hit rate 0.31% among 410,000; note: nearly all actives have a fitted effect of over 65% in size
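Steps: seed AREc32_Fluc cells (1000/well, 5% FBS OPTI-MEM); incubate overnight at 37 deg C; add 23 nL compound; incubate 24 hr; add Steady-Glo; hold 30 min RT; read luminescence.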
Large screens that a line does not name were inactive. Calls come from the whole dose curve; as a rule, active = well fitted curve in the direction sought with a large enough effect; inconclusive = small, poorly fitted or top-dose-only effect, or another doubt; inactive = no such curve, though single readings can be large; an effect the other way counts as inactive or inconclusive.

O=C(c1cnn2c1NC(c1ccco1)CC2C(F)(F)F)N1CCN(c2cccc(Cl)c2)CC1 (stereo not drawn)	ELG1 DNA repair 10µM, A549 viability inconclusive, Nrf2 inh inconclusive
Cc1ccccc1NC(=O)Cc1nc(COC(=O)c2ccc(Cl)c(S(N)(=O)=O)c2)cs1	ELG1 DNA repair 5.2µM
COc1ccc(OC)c(NC(=O)Cn2c(=O)cc(C)c3c(C)nn(-c4cccc(Cl)c4C)c32)c1	A549 viability inconclusive, Nrf2 inh 21µM (no result: ELG1 DNA repair)
Cc1ccccc1C1NC(=S)NC2=C1C(=O)CCC2 (stereo not drawn)	none
COc1ccc(C(=O)C2CCCN(C(=O)c3noc4c3CCCC4)C2)cc1F (stereo not drawn)	ELG1 DNA repair inconclusive
COc1ccc(C(=O)NCCc2c[nH]c3ccccc23)cc1S(=O)(=O)N1CCCCC1C (stereo not drawn)	none
COc1ccc(N2CCN(C(=O)CCS(=O)(=O)c3ccc4c(c3)NC(=O)C(C)S4)CC2)cc1 (stereo not drawn)	none
Cc1ccc(C)c(NC(=O)CN(C)C(=O)c2ccc3[nH]c4c(c3c2)CC(C)CC4)c1 (stereo not drawn)	A549 viability inconclusive, Nrf2 inh 18µM
C[C@H](NC(=O)c1[nH]cnc1C(=O)Nc1ccc(Cl)cc1)c1ccccc1	Nrf2 inh 18µM
O=c1[nH]c2cc([N+](=O)[O-])c(NCCO)c([N+](=O)[O-])c2[nH]1	A549 viability 13µM
COC(=O)c1ccc(-n2c(/C=C\c3cccc(Br)c3)nc3ccccc3c2=O)cc1	none (no result: ELG1 DNA repair, Nrf2 inh)
Cc1nc(N2CCN(S(=O)(=O)c3ccccc3C#N)CC2)c2c(-c3cccs3)csc2n1	ELG1 DNA repair 18.3µM
CC1=C(C(=O)Nc2ccc(C)c(C)c2)C2(CCCCCC2)OC1=O	Nrf2 inh inconclusive (no result: ELG1 DNA repair)
Cc1nc(N2CCN(C(=O)c3ccco3)CC2)c2c3c(sc2n1)CCCC3	ELG1 DNA repair 18µM, Nrf2 inh inconclusive
CC(C)CCC1(C)NC(=O)N(CC(=O)c2ccc[nH]2)C1=O (stereo not drawn)	none
COc1ccc(-c2nnn(CC(=O)N3CCN(c4ccc(F)cc4)CC3)n2)cc1	none
COc1ccccc1C(=O)NNC(=S)NC(=O)c1cc(OC)c(OC)c(OC)c1	Nrf2 inh inconclusive
CCCCC(=O)Nc1ccc(OCc2cc(=O)n3ccc(C)cc3n2)cc1	none (no result: ELG1 DNA repair, Nrf2 inh)
Cc1ccc(NC(=O)c2oc3ccccc3c2COC(C)C)cc1S(=O)(=O)N1CCOCC1	ELG1 DNA repair 18µM, Nrf2 inh inconclusive
O=C(N=C1SC2CS(=O)(=O)CC2N1c1ccc(Cl)cc1Cl)C1CC1 (stereo not drawn)	none
N#C/C(=C\c1ccco1)Sc1nc2ccccc2s1	ELG1 DNA repair inconclusive, Nrf2 activator 11.2µM
COc1cc(NC(=O)C2CC(c3cccc(OC)c3OC)=NO2)cc(OC)c1OC (stereo not drawn)	ELG1 DNA repair 12µM (no result: Nrf2 inh)
C/C(=N\NC(=O)c1ccncc1)c1cccc(NC(=O)c2ccc(C(C)(C)C)cc2)c1	ELG1 DNA repair inconclusive, Nrf2 inh inconclusive
COc1ccc2c(c1)Cc1sc(NC(=O)c3ccc(Cl)cc3)nc1-2	Nrf2 inh inconclusive (no result: ELG1 DNA repair)
Nc1ncnc2c1C1(CCCCC1)Cc1ccccc1-2	ELG1 DNA repair 10µM
CCCCN(CC)C(=O)CSc1nc2n[nH]c(C)c2c(=N)n1-c1cccc(OC)c1	none (no result: ELG1 DNA repair, Nrf2 inh)
CCCCSCCCNC(=O)CS(=O)Cc1nc(-c2cccc(C)c2)oc1C (stereo not drawn)	ELG1 DNA repair 16µM
Cc1ccc(NC(=O)c2ccc(OCc3c(C)noc3C)cc2)cc1C	ELG1 DNA repair 10µM, A549 viability inconclusive, Nrf2 inh 18µM
Cc1c(C(=O)N(C)CCC#N)oc2ccc(S(=O)(=O)N3CC(C)CC(C)C3)cc12 (stereo not drawn)	ELG1 DNA repair 7.3µM, Nrf2 inh inconclusive
COc1ccc2oc3cc(C)[n+]([O-])c(-c4ccc(C)cc4)c3c2c1	ELG1 DNA repair inconclusive, A549 viability inconclusive, Nrf2 inh 26µM
COc1ccc2[nH]c(=O)c(CN(Cc3ccccc3)C(=S)NCC3CCCO3)cc2c1 (stereo not drawn)	ELG1 DNA repair inconclusive
CC(=O)Nc1ccc(OCc2cccc(-c3nc4ccccc4c(=O)n3Cc3ccco3)c2)cc1	Nrf2 inh inconclusive (no result: ELG1 DNA repair, mIDH1 inhibitor, Nrf2 activator)
CCC1CC=CC2C1C(=O)N(Cc1ccccc1)C2c1cccc([N+](=O)[O-])c1 (stereo not drawn)	A549 viability inconclusive (no result: ELG1 DNA repair, mIDH1 inhibitor, Nrf2 activator)
Cc1nnc(Sc2c(-c3ccccc3)c3ccc(Cl)cc3[nH]c2=O)s1	Nrf2 inh 18µM
OCC1OC(n2ccc3c(NO)ncnc32)C(O)C1O (stereo not drawn)	A549 viability 2.06µM, Nrf2 inh inconclusive (no result: ELG1 DNA repair)
Cc1ccc(Cc2c(-c3cccc(Cl)c3)nc3c(C)cc(Br)cn23)cc1	none (no result: ELG1 DNA repair, A549 viability, Nrf2 inh, mIDH1 inhibitor)
CCn1c(SCC(=O)N/N=C/c2c[nH]c3ccccc23)nnc1-c1ccc(C(C)(C)C)cc1	ELG1 DNA repair 18.4µM, A549 viability inconclusive, Nrf2 inh 16.4µM
CCN(CC)S(=O)(=O)c1ccc(NC(=O)NCc2noc3ccc(C)cc23)cc1	A549 viability inconclusive, Nrf2 inh 18µM (no result: ELG1 DNA repair)
O=C(C#Cc1ccccc1)Nc1ccc(F)cc1	ELG1 DNA repair inconclusive, Nrf2 activator inconclusive
O=[N+]([O-])c1ccc(-c2csc(Nc3ccccc3)n2)cc1	Nrf2 inh inconclusive (no result: ELG1 DNA repair, mIDH1 inhibitor, Nrf2 activator)
COc1ccc(NC(=O)c2cn3c4c(ccc(Cl)c4c2=O)OC(C)C3)cc1OC (stereo not drawn)	Nrf2 inh inconclusive (no result: ELG1 DNA repair)
CCN(CC)S(=O)(=O)c1cccc(NC(=O)c2ccc(-n3nc(C)cc3C)cc2)c1	ELG1 DNA repair 15µM, A549 viability inconclusive, Nrf2 inh 18µM
CCC(C)C(=O)Nc1nc(C)c(-c2csc(Nc3ccc(Cl)cc3)n2)s1 (stereo not drawn)	ELG1 DNA repair 8.2µM, A549 viability inconclusive, Nrf2 inh 16µM
CC(C(=O)NCCS(=O)(=O)c1ccc(Cl)cc1)S(=O)(=O)c1ccc(Cl)cc1 (stereo not drawn)	Nrf2 inh 9.2µM
CNC(=O)/C(C#N)=C/c1c(N2CCN(c3cccc(Cl)c3)CC2)nc2c(C)cccn2c1=O	ELG1 DNA repair 20.6µM, A549 viability inconclusive, Nrf2 inh inconclusive
O=C(OCC(=O)N1CCCC1)c1cc(=O)c2ccccc2o1	ELG1 DNA repair inconclusive
Cc1cccn2c(=O)c(C=O)c(N3CCN(c4ccc(F)cc4)CC3)nc12	ELG1 DNA repair inconclusive, Nrf2 inh 16.4µM
Cc1cc2c(s1)c1cnn(Cc3c(F)cccc3F)c(=O)c1n2C	none (no result: ELG1 DNA repair, mIDH1 inhibitor, Nrf2 activator)
CS(=O)(=O)c1ccc2nc(NC(=O)c3cc(-c4ccccc4)nn3-c3ccccc3)sc2c1	ELG1 DNA repair 7.3µM
O=C(CN(c1ccc(F)cc1)S(=O)(=O)c1ccc2c(c1)OCCO2)Nc1ccccc1	ELG1 DNA repair 21µM, Nrf2 inh inconclusive
Cc1cccc(NC(=O)C2CCN(S(=O)(=O)c3ccc4c(c3)NC(=O)CO4)CC2)c1C	none
